Hits are enriched below; roughly 1.6% of the tested compounds scored in any of these assays.
KCNQ2 inh – blocks the rat KCNQ2 potassium channel; actives 1.1% (n = 310,000); CHO-K1 KCNQ2, FluxOR thallium flux, 20 min; stronger effect = lower value; B-score at 10 µM;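 active means fluorescence ratio B-score at most minus 3 library SDs, with starting brightness B-score within 2 library SDs, cut at about -5.5 in these data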
KCNQ2 enhance – potentiators of rat KCNQ2 potassium channel; actives 0.54% (n = 310,000); AID 2239; CHO-K1 KCNQ2, FluxOR thallium flux fluorescence; stronger effect = higher value; O88943; B-score at 10 µM;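 active means fluorescence ratio B-score at least 3 SD of library B-scores, with initial fluorescence B-score within 3 of them, cut at about 5.3 in these data; same plate scores as AID 2156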;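 further: B-score of peak minus minimum over baseline fluorescence ratio after K+ and Tl+ stimulus; positive B-score means potentiation of KCNQ2 with more thallium influx and brighter signal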
Kir21 conf inh – confirmation of mouse Kir2.1 potassium channel inhibitors; shares compounds with KCNQ2 enhance; Kir2.1-expressing cells, FluxOR thallium flux fluorescence; stronger effect = lower value; Tl flux remaining, % of negative control (stronger effect = lower value), % at 10 µM; actives 41% (n = 2,300);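 active means Primary-screen hit whose thallium flux fell at least 3 control SD below untreated wells in both duplicates, with normal baseline fluorescence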;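 further: 0% = blank wells without stimulus and 100% = stimulated no-compound controls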
HEK293 Tl flux – alters thallium flux in parental HEK293 cells, Kir2.1 counter-screen; shares compounds with KCNQ2 enhance; FluxOR thallium flux fluorescence; 0% = unstimulated blank wells; FluxOR signal as % of negative control (100 = no effect), % at 10 µM; actives 19% (n = 2,300); AID 2105;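 active means dye signal at least 3 control SD above or below untreated wells in both duplicates, raw fluorescence within 3, either direction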;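 further: percent is based on the flux ratio of peak minus minimum fluorescence over baseline F0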
CHO-K1 Tl ctr – parental CHO-K1 activity in KCNQ2 potentiator counter-screen. AID 2282. shares compounds with KCNQ2 enhance. actives 43% (n = 1,200). parental CHO-K1 cells, FluxOR thallium flux fluorescence; zero = vehicle mean+3SD, 100% = vehicle-minus-blank window. activity increase over 3SD of controls, % at 10 µM;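 active means signal rise of at least 3 SD above the untreated control mean, in both duplicate wells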;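 further: counter screen of KCNQ2 potentiator hits so any rise reflects channel-independent effects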
KCNQ1 sel pot – human KCNQ1 counter-target activity of KCNQ2 potentiators; AID 2283; actives 28% (n = 1,200); activation over 3SD threshold, % at 10 µM; shares compounds with KCNQ2 enhance; CHO KCNQ1 stable, FluxOR thallium flux fluorescence; beyond 3SD, as % of vehicle-control signal;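 active means fluorescence ratio rise of at least 3 SD of vehicle wells above their mean, in both replicate wells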;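 further: 0% = vehicle mean plus 3 SD and 100% = vehicle minus unstimulated blank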
Target sequence (P51787 whole entry, looked up): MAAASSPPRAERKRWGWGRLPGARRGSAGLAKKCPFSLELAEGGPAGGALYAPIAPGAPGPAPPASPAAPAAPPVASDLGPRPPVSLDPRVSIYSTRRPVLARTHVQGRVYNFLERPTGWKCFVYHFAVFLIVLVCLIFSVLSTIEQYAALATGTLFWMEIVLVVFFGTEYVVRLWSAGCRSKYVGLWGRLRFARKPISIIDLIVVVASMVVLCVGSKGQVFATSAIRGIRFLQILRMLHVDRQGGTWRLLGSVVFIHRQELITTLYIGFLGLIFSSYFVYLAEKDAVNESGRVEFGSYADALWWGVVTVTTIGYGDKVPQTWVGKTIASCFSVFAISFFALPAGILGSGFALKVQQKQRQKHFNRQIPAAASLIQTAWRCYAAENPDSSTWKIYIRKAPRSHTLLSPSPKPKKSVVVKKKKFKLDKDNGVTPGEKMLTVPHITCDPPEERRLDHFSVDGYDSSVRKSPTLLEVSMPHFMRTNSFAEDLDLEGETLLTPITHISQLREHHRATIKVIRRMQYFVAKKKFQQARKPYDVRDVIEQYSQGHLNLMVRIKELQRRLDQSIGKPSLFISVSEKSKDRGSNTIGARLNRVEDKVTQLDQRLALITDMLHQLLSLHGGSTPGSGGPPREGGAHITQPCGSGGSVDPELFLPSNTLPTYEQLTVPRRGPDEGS
KCNQ2 pot conf – confirmation of rat KCNQ2 potassium channel potentiators; CHO-KCNQ2 cells, FluxOR thallium flux fluorescence; potentiation, less the hit threshold, % at 10 µM; AID 2287; shares compounds with KCNQ2 enhance; actives 68% (n = 1,200);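 active means fluorescence ratio rising 3 SD or more over the vehicle control mean in both replicates, plus primary screen hit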;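 further: peak minus minimum thallium fluorescence divided by baseline after K/Tl stimulus; 0% = vehicle mean plus 3 SD and 100% = vehicle minus unstimulated blank difference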
Kir2-1 sel – tests whether KCNQ2 potentiators also affect mouse Kir2.1; shares compounds with KCNQ2 enhance; HEK293 Kir2.1, FluxOR thallium flux fluorescence; activity over 3SD threshold, % at 10 µM; actives 2% (n = 1,200); AID 2345;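 active means fluorescence ratio rise of at least 3 SD above the vehicle-control mean, seen in both replicates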;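 further: 0% = vehicle mean plus 3 SD and 100% = vehicle minus no-stimulus blank window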
KCNQ2 W236L MoA – KCNQ2 potentiators acting on retigabine-insensitive rat KCNQ2 W236L mutant; current increase over 3SD of negative controls (%), stronger effect = higher value, % at 25 µM; AID 2558; shares compounds with KCNQ2 enhance; actives 10% (n = 940); CHO KCNQ2-W236L, automated patch clamp current;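 active means current increase at least 3 SD of the untreated controls above them in both duplicate recordings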
* hit, by the source's call.

How did COc1ccccc1-c1cc(C(F)(F)F)nc(N2CCCC2)n1 do in these assays?
KCNQ2 inh: inactive; KCNQ2 enhance: 0.01

How did CC(C)(C)OC(=O)N1CCC[C@H]1c1nnc(SCc2cccc(Cl)c2)o1 do in these assays?
KCNQ2 inh: inactive; Kir21 conf inh: 54.0%*; HEK293 Tl flux: inactive

How did CCC(NC(=S)NC1CCCCC1)c1ccc(C(C)C)cc1 (configuration not stated) do in these assays?
KCNQ2 inh: inactive; KCNQ2 enhance: 14.4*; Kir21 conf inh: inactive; HEK293 Tl flux: inactive; CHO-K1 Tl ctr: 18.5*; KCNQ1 sel pot: -24.7; KCNQ2 pot conf: 53.7*; Kir2-1 sel: -31.6; KCNQ2 W236L MoA: inactive

How did O=S(=O)(c1ccc(Cl)cc1)N1CCCC1c1nc2ccccc2s1 (configuration not stated) do in these assays?
KCNQ2 inh: inactive

Results for CN(C)CCCn1cnc2c(c1=N)C(c1ccccc1)c1ccc3ccccc3c1O2 (configuration not stated) ?
KCNQ2 inh: inactive; Kir21 conf inh: inactive; HEK293 Tl flux: inactive

Results for Oc1ccccc1/C=N/NC(=S)NC1CC2C=CC1C2 (configuration not stated) ?
KCNQ2 inh: inactive; KCNQ2 enhance: 1.45

How did CCN1CCc2c(C#N)c(NCc3ccccc3)nc(N(CC)CC)c2C1 do in these assays?
KCNQ2 inh: inactive; KCNQ2 enhance: 9.13*; Kir21 conf inh: inactive; HEK293 Tl flux: inactive; CHO-K1 Tl ctr: -8.3; KCNQ1 sel pot: -22.3; KCNQ2 pot conf: 31.4*; Kir2-1 sel: -49.5; KCNQ2 W236L MoA: inactive

How did CC1CCCN(C(=O)CCNC(=O)Cn2cnc3ccccc3c2=O)C1 (configuration not stated) do in these assays?
KCNQ2 inh: inactive

How did O=S(=O)(Nc1nc(-c2sccc2Cl)cs1)c1cc(Cl)ccc1Cl do in these assays?
KCNQ2 inh: inactive; KCNQ2 enhance: 18.8*; Kir21 conf inh: inactive; HEK293 Tl flux: 339.0%*; CHO-K1 Tl ctr: 17.3*; KCNQ1 sel pot: -20.6; KCNQ2 pot conf: 149.0*; Kir2-1 sel: -24.8; KCNQ2 W236L MoA: inactive

Results for CC1(C)Cc2c(sc3nc(=S)[nH]c(N)c23)CO1 ?
KCNQ2 inh: inactive

Results for COc1cc(CN(C)CCc2ccccc2)ccc1OCc1ccccc1 ?
KCNQ2 inh: inactive; Kir21 conf inh: 16.5%*; HEK293 Tl flux: inactive

What do the screens show for `CN(C)CCCN(C(=O)c1ccc([N+](=O)[O-])o1)c1nc2cc3c(cc2s1)OCO3`?
KCNQ2 inh: inactive; KCNQ2 enhance: 0.05

Results for Cc1cc(C)c2nc(N(CCCN(C)C)C(=O)c3ccc4c(c3)OCCO4)sc2c1 ?
KCNQ2 inh: -5.83*; KCNQ2 enhance: -5.83; Kir21 conf inh: 50.5%*; HEK293 Tl flux: inactive

What do the screens show for `CCOC(=O)CN1C(=O)N[C@@H](CCc2ccccc2)[C@H](C(C)=O)[C@H]1C`?
KCNQ2 inh: inactive

How did CCOc1ccc(CCNC(=O)CN2C(=O)NC3(CCCCC3)C2=O)cc1OCC do in these assays?
KCNQ2 inh: inactive; KCNQ2 enhance: 0.14

What do the screens show for `COc1ccc(CN(C)C(=O)c2ccc(COc3ccccc3)cc2)c(OC)c1`?
KCNQ2 inh: inactive

Results for Cn1/c(=N\NC(=O)C2CCCCC2)sc2ccccc21 ?
KCNQ2 inh: inactive; KCNQ2 enhance: 9.9*; Kir21 conf inh: inactive; HEK293 Tl flux: inactive; CHO-K1 Tl ctr: -20.8; KCNQ1 sel pot: -8.7; KCNQ2 pot conf: 0.0*; Kir2-1 sel: -30.6; KCNQ2 W236L MoA: inactive

Results for COCCNC(=O)c1ccccc1NC(=O)c1ccc(Cl)c(S(=O)(=O)Nc2ccc(C)cc2C)c1 ?
KCNQ2 inh: inactive

Results for COC(=O)C1=C(C)N(c2ccc(OC)c(OC)c2)C(=O)/C1=C\c1ccco1 ?
KCNQ2 inh: inactive; KCNQ2 enhance: 0.96

How did COc1cc(OC)cc(C(=O)Nc2ccc(N3CCN(C(=O)c4cccs4)CC3)cc2)c1 do in these assays?
KCNQ2 inh: inactive

What do the screens show for `CCOc1ccc(-n2cc(-c3ccccc3)c3c(=S)nc[nH]c32)cc1`?
KCNQ2 inh: inactive; KCNQ2 enhance: 6.9*; Kir21 conf inh: inactive; HEK293 Tl flux: 148.0%*; CHO-K1 Tl ctr: 11.3*; KCNQ1 sel pot: -16.4; KCNQ2 pot conf: 0.0*; Kir2-1 sel: -27.2; KCNQ2 W236L MoA: inactive

How did O=c1c(O)c(-c2cccs2)oc2ccccc12 do in these assays?
KCNQ2 inh: inactive; KCNQ2 enhance: 12.5*; Kir21 conf inh: inactive; HEK293 Tl flux: inactive; CHO-K1 Tl ctr: 9.6*; KCNQ1 sel pot: -32.7; KCNQ2 pot conf: 65.6*; Kir2-1 sel: -35.6; KCNQ2 W236L MoA: inactive

How did Cc1onc(-c2ccccc2)c1C(=O)Nc1nc(-c2cc(F)ccc2F)cs1 do in these assays?
KCNQ2 inh: inactive

How did COc1cc(Br)c(/C=C/c2ccc3cccc(O)c3n2)cc1OC do in these assays?
KCNQ2 inh: inactive; KCNQ2 enhance: 0.09

Results for CCOC(=O)c1c(NC(=O)C(NCCN(C)C)c2ccccc2)sc2c1CCCC2 (configuration not stated) ?
KCNQ2 inh: inactive; Kir21 conf inh: 41.5%*; HEK293 Tl flux: inactive

Results for Cc1cc(C)c(C)c(S(=O)(=O)NCCN2CCOCC2)c1C ?
KCNQ2 inh: inactive; KCNQ2 enhance: 1.1

Results for Cc1ccc(CN2C(=O)C(C)Nc3ncnc(N4CCN(c5ccccn5)CC4)c32)cc1 (configuration not stated) ?
KCNQ2 inh: inactive

How did O=C(CCCOc1ccc(Br)cc1)NCCc1ccc(OC(F)F)cc1 do in these assays?
KCNQ2 inh: inactive

What do the screens show for `COc1ccccc1NC(=O)C1CC(C(C)C)OC1=O` (configuration not stated)?
KCNQ2 inh: inactive; KCNQ2 enhance: 0.34

Screens deposited in PubChem by Johns Hopkins Ion Channel Center.
